For assay [1], the target named is Thyrotropin receptor (Homo sapiens) (UniProt P16473). Put plainly: qHTS assay to identify small molecule antagonists of the thyroid stimulating hormone receptor (TSHR) signaling pathway (AID 1259385; calls by dose curve; further: nearly all actives have a fitted effect of over 20% in size). The method, boiled down: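 TSHR-HEK293 cells (800/well) plated 18 h, then compounds with Ro20-1724 and TSH at 1.5 ng/mL final, 30 min at room temperature. cAMP quantified by HTRF (cAMP-d2/anti-cAMP-cryptate, 1 h); 15 concentrations in triplicate.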
Thyrotropin receptor (Homo sapiens), sequence (P16473 whole entry, looked up): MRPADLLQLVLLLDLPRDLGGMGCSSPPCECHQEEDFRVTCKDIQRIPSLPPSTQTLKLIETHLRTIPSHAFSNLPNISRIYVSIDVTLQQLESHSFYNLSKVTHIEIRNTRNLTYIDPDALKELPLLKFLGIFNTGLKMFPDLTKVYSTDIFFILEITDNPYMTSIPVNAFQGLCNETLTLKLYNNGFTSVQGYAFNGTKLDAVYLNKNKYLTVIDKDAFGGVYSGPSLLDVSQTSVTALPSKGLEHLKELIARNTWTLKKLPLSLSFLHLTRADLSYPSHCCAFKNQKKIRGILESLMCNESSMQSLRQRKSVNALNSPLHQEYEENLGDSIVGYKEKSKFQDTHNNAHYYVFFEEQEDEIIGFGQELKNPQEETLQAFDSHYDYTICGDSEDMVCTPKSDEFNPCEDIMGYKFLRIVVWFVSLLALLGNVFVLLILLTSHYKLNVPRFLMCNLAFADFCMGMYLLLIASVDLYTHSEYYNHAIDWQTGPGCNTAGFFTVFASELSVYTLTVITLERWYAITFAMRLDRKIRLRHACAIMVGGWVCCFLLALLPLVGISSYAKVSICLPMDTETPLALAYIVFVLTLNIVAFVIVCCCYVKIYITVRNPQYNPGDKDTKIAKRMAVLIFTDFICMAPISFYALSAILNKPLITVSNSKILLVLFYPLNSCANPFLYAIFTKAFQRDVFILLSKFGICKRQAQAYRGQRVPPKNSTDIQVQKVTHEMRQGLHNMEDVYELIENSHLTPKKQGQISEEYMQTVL
For orientation: qHTS replaces the single test concentration by a dilution series.

Assay [2] in a line: qHTS assay to identify small molecule agonists of the estrogen receptor alpha (ER-alpha) signaling pathway in the presence of an antagonist - cell viability counter screen (AID 1259386).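 Further: cells exposed to compounds for 22 h at 37 °C before the viability read; nearly all actives have a fitted effect of over 30% in size.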 Further: potency means the concentration at half of the fitted maximal effect. Summed up:
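The test measures whether compounds kill ER-alpha reporter cells (VM7Luc4E2) under antagonist co-treatment (ICI-182,780, 10.0nM). Fluorescence from CellTiter-Fluor is read after a 22hr exposure.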

Assay [3] deals with Progesterone receptor (Homo sapiens) (UniProt P06401). Briefly: qHTS assay to identify small molecule agonists of the progesterone receptor (PR) signaling pathway (AID 1346784; calls by dose curve; further: nearly all actives have a fitted effect of over 30% in size). The method, boiled down: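 The screen uses PR-UAS-bla HEK 293T cells in charcoal-stripped serum (2%). Compounds are applied for 16 hr at 37C after a 6 hr pre-incubation, and reporter activity is detected with a FRET beta-lactamase substrate after 2 hr at room temperature.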
Progesterone receptor (Homo sapiens), sequence (P06401 whole entry, looked up): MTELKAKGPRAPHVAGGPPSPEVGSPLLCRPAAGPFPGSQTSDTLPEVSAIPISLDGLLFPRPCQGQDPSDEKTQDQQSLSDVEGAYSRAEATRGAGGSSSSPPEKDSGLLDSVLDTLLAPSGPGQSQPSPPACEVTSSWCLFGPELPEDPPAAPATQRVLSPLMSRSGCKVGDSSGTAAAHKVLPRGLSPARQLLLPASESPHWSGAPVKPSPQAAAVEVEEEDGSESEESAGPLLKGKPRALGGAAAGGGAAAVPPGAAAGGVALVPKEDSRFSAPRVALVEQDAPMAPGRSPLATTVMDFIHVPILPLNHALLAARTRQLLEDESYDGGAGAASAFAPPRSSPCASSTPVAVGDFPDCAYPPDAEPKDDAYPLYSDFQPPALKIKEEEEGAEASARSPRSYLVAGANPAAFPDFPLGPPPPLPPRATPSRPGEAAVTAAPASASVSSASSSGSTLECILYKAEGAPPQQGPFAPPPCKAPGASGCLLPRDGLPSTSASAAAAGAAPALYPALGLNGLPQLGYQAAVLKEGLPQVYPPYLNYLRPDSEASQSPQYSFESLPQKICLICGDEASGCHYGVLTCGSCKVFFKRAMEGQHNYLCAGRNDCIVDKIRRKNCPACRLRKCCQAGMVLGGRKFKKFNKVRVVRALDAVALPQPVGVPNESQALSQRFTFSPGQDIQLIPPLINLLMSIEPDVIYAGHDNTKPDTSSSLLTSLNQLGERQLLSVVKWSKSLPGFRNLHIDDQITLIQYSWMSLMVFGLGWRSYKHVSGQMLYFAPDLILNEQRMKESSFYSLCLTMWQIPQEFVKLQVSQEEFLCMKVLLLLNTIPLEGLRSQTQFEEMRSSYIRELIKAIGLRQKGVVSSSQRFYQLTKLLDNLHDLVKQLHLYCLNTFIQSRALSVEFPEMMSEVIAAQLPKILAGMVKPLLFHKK

The target is the same in assay [4]. Briefly: qHTS assay to identify small molecule antagonists of the progesterone receptor (PR) signaling pathway (AID 1346795; active means well fitted inhibition curve with a large enough effect in the signal ratio in the repeat runs, not every such curve was filed as active; the % refers to the signal ratio; further: potency means the concentration at half of the fitted maximal effect). The method, boiled down:
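After 6 hr plating at 37C in 2% stripped-serum medium, PR-UAS-bla HEK293T cells got compounds, then 1 nM R5020. Sixteen hours later, LiveBLAzer substrate was applied for 2 hr at room temperature and fluorescence was recorded.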

The nature of assay [5]: qHTS assay to identify small molecule antagonists of the progesterone receptor (PR) signaling pathway - cell viability counter screen (AID 1346798). Further: nearly all actives have a fitted effect of over 50% in size. Further: potency means the concentration at half of the fitted maximal effect. The method, boiled down: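 Viability was determined by ATP-based luminescence (CellTiter-Glo) in PR-UAS-bla HEK293T cells cultured in 2% charcoal-stripped serum and incubated 16 hr with compounds under R5020 stimulation.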
A short description of assay [6]: qHTS assay to identify small molecule agonists of the progesterone receptor (PR) signaling pathway - cell viability counter screen (AID 1346799; calls by dose curve; further: nearly all actives have a fitted effect of over 45% in size; further: potency means the concentration at half of the fitted maximal effect). Summed up: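 Viability was scored by ATP luminescence (CellTiter-Glo, 30 min, room temperature) in the same wells used for the reporter readout, after 16 hr compound exposure of PR-UAS-bla HEK293T cells.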
Assay [7] is described as follows: qHTS assay to identify small molecule antagonists of the TGF-beta/Smad signaling pathway - cell viability counter screen (AID 1346824). Further: nearly all actives have a fitted effect of over 50% in size. The method, boiled down:
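SBE-bla HEK 293T cells, incubated overnight, then compound plus 0.25 ng/mL TGF-beta1 (stock added) for 5 hr at 37 C. Viability was read in the same wells by CellTiter-Glo luminescence after 30 min at room temperature.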

Assay [8] is described as follows: qHTS assay to identify small molecule agonists of the TGF-beta/Smad signaling pathway - cell viability counter screen (AID 1346829). Further: top concentration of the series differs between compounds; nearly all actives have a fitted effect of over 45% in size. Summed up:
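Compound-treated SBE-bla HEK 293T cells (5 hr, 37 C) were assessed for viability with CellTiter-Glo in parallel with the reporter read.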

Assay [9] can be described thus: qHTS assay to identify small molecule agonists of the TGF-beta/Smad signaling pathway (AID 1346859; active means well fitted activation curve with a large enough effect in the signal ratio in the repeat runs, not every such curve was filed as active; the % refers to the signal ratio; further: series mostly up to about 77 µM). Summed up: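 Dual-wavelength fluorescence (460/530 nm emission) quantified beta-lactamase expression under the Smad binding element in HEK 293T cells following 5 hr compound treatment at 37 C.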
The target in assay [10] is Thyrotropin-releasing hormone receptor (Homo sapiens) (UniProt P34981). Put plainly: qHTS assay to identify small molecule antagonists of the thyrotropin-releasing hormone receptor (TRHR) signaling pathway (AID 1346877; active means well fitted inhibition curve with a large enough effect in the repeat runs, not every such curve was filed as active; further: series mostly up to about 51 µM). The method, boiled down:
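Overnight-plated (18 h, 37 °C) HEK293 cells expressing TRHR were dye-loaded 2 h, treated with compound, then stimulated with TRH at 1 nM final. Fluorescence intensity was captured every second for 3 min.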

Values without a mark were called inactive. Inconclusive results are not listed. The source made the active and inactive calls. Unless noted, the call rests on the fitted dose curve; in most records, active means well fitted curve in the direction sought with a large enough effect in the repeat runs; inconclusive means weak or mixed curves; inactive means no such curve, though single readings can be large; an effect the other way counts as inactive or inconclusive.

Thyrotropin-releasing hormone receptor (Homo sapiens), sequence (P34981 whole entry, looked up): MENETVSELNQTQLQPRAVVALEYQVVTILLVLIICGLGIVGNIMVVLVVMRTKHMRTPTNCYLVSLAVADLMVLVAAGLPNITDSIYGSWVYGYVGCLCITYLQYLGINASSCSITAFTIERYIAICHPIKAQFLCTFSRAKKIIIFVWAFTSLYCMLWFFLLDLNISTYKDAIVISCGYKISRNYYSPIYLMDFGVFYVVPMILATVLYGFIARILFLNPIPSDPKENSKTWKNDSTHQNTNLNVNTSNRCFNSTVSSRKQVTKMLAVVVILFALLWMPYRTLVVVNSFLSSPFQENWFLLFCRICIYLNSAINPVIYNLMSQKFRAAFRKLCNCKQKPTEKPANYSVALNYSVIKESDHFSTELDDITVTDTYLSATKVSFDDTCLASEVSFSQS

As to `O=C(O)CCS`, the Potency entry in assay [1], in [2], in assay [3], in [4], in assay [5] and in [6] was “inactive” throughout. The Potency result in assay [8] and in assay [9] was “inactive” in each case. The result in [7] and in assay [10] was inactive.

On to `O=C(O)c1cccc(Oc2ccccc2)c1`, for which the Potency result in [1], in assay [2], in [3], in assay [4], in assay [5] and in [6] was “inactive” each time. In assay [8], the Potency entry is “inactive”. Besides, the molecule was classed as inactive in assay [7] and in assay [10].

For the molecule `CC(=O)Oc1cccc(O)c1`, the Potency result in assay [1], in [2], in assay [3], in [4], in assay [5] and in [6] was “inactive” throughout. For the same molecule, the Potency entry in assay [8] and in [9] was “inactive” in each case. The molecule was called inactive in assay [7] and in [10].

Turning to `CC1=C2[C@@H]([C@H](C)CC[C@H]2/C=C(\C)C(=O)O)[C@H](O)C1`, the Potency result in [1], in assay [2], in assay [3], in assay [5], in assay [6] and in assay [8] was “inactive” each time. Also, the Potency result in [9] was “inactive”. For the same molecule, in [7], the molecule was classed as inactive.

`BrC(Br)C(Br)Br`: the Potency entry in [1], in assay [2], in assay [4], in assay [5], in assay [6] and in assay [8] was “inactive” in each case. Further, the Potency result in assay [9] is “inactive”. In assay [7], the outcome was inactive.

Turning to `O[C@@H](CNC[C@H](O)[C@H]1CCc2cc(F)ccc2O1)[C@@H]1CCc2cc(F)ccc2O1`, the Potency entry in assay [1], in [2], in assay [8] and in assay [9] was “inactive” throughout. Further, the Potency was 26.6 µM (active) in assay [4], 29.8 µM (active) in assay [5] and 29.8 µM (active) in assay [6]. Further, the call in [7] was inactive.

Consider `CCC(CO)(CO)CO`, for which the Potency result in [1], in assay [2], in [4], in assay [5], in assay [6] and in assay [8] was “inactive” in each case. Moreover, the Potency result in assay [9] was “inactive”. In addition, the molecule was classed as inactive in assay [7] and in assay [10].

As to `CCC1CCC(CCC(=O)O)C1` (stereo not drawn), the Potency result in [1], in assay [2], in assay [3], in assay [5], in assay [8] and in assay [9] was “inactive” throughout. Also, the molecule was classed as inactive in assay [7] and in [10].

Regarding `CC(=O)C(C)=O`, the Potency result in assay [1], in assay [2], in assay [3], in assay [6] and in [8] was “inactive” each time. Further, in assay [7], the result was inactive.

Turning to `COC(=O)Nc1nc2ccc(C(=O)C3CC3)cc2[nH]1`, the Potency entry in [1], in assay [2], in assay [3], in assay [8] and in assay [9] was “inactive” in each case. The call in assay [7] was inactive.

For the molecule `Oc1ccc2c(c1)Cc1ccccc1-2`, the Potency entry in assay [1], in assay [2], in assay [3], in assay [5] and in [9] was “inactive” each time. In addition, the call in assay [7] and in [10] was inactive.

Regarding `O=C(NS(=O)(=O)/C=C/c1ccccc1)c1ccc(F)cc1Cl`, the Potency entry in assay [1], in [2], in [3], in [5], in [8] and in assay [9] was “inactive” in each case. The call in assay [7] and in assay [10] was inactive.

As for `COc1ccc(/C=C/C(=O)c2ccc(OC)cc2OC)cc1`, the Potency result in [1], in assay [2], in [3] and in [8] was “inactive” throughout. In [7], the call was inactive.

Regarding `O=C1OC(=O)c2c(Br)c(Br)c(Br)c(Br)c21`, the Potency entry in assay [1], in [2], in assay [3], in [5], in [6] and in [8] was “inactive” in each case. In addition, in assay [9], the Potency result is “inactive”. In addition, the outcome in assay [7] and in assay [10] was inactive.

For the molecule `CCCCCCOC(=O)CCCCC`, the Potency result in [1], in assay [2], in [4], in [5], in assay [6] and in [8] was “inactive” throughout. Further, the result in assay [7] and in [10] was inactive.

Take `O=C(O)CCC(=O)c1ccc(-c2ccccc2)cc1`: the Potency entry in assay [1], in assay [2], in assay [3], in [6] and in assay [8] was “inactive” each time. Also, the result in [7] was inactive.

`CN=C(N)NC(=O)Nc1c(C)cccc1C`: the Potency entry in assay [1], in assay [2], in [4], in assay [5], in [6] and in assay [8] was “inactive” throughout. The result in assay [7] was inactive.

On to `CC(C)(C(=O)c1cccnc1)c1cccnc1`, for which the Potency entry in assay [1], in [2], in assay [4], in [5], in assay [6] and in [8] was “inactive” each time. Also, the Potency entry in assay [9] was “inactive”. The call in assay [7] and in assay [10] was inactive.

On to `CC(=O)OCC1=C(C(=O)O)N2C(=O)[C@@H](NC(=O)CSc3ccncc3)[C@H]2SC1`, for which the Potency entry in assay [1], in assay [2], in assay [3], in [5], in [6] and in assay [9] was “inactive” in each case. In addition, the molecule was classed as inactive in [10].

For the molecule `CCCCCCCC(=O)Oc1c(Br)cc(C#N)cc1Br`, the Potency result in [1], in assay [2], in [3], in assay [8] and in assay [9] was “inactive” each time. Moreover, the result in assay [7] and in assay [10] was inactive.

Turning to `COc1ccc(-n2nc(C(F)F)cc2-c2ccc(S(C)=O)cc2)cc1` (stereo not drawn), the Potency entry in assay [1], in assay [2], in [3], in [5], in assay [6] and in [8] was “inactive” in each case. Further, the molecule was classed as inactive in assay [10].

Consider `[Cl][Nd]([Cl])[Cl]`, for which the Potency result in [1], in [2], in assay [3], in [5], in assay [6] and in [8] was “inactive” each time. Besides, the Potency entry in [9] was “inactive”. The molecule was classed as inactive in assay [7] and in assay [10].

Turning to `COC(C)(C)OC`, the Potency result in assay [1], in assay [2], in [4], in assay [5], in assay [6] and in assay [8] was “inactive” each time. Also, in assay [7], the result was inactive.

As to `Cc1cc([N+](=O)[O-])ccc1N`, the Potency result in assay [1], in assay [3], in [6], in [8] and in [9] was “inactive” throughout. In addition, the Potency in assay [2] was 47.9 µM (active). In assay [7], the molecule was classed as inactive.

For the molecule `CC(=O)c1ccc[nH]1`, the Potency result in assay [1], in [2], in assay [4], in assay [5], in [6] and in assay [8] was “inactive” throughout. Further, the Potency entry in assay [9] was “inactive”. Also, the call in assay [7] and in assay [10] was inactive.

For the molecule `Nc1nc2ccc(OC(F)(F)F)cc2s1`, the Potency result in assay [1], in assay [2], in assay [3], in assay [5], in [6] and in assay [8] was “inactive” each time. Also, the Potency result in assay [9] was “inactive”. For the same molecule, in assay [7], the call was inactive.

Take `CC(=O)C(=O)CC(C)C`: the Potency entry in [1], in [2], in assay [3], in assay [6], in [8] and in assay [9] was “inactive” throughout. Also, the molecule was classed as inactive in [10].

`CC(=O)OCCC(C)CC(C)(C)C` (stereo not drawn): the Potency entry in assay [1], in assay [2], in assay [3], in [5], in assay [8] and in assay [9] was “inactive” each time. For the same molecule, in assay [7], the result was inactive.

`O=C(CCS)OCC(COC(=O)CCS)(COC(=O)CCS)COC(=O)CCS`: the Potency entry in [1], in assay [2], in [4], in assay [5], in assay [6] and in assay [8] was “inactive” throughout. Also, the Potency entry in assay [9] is “inactive”. For the same molecule, the call in assay [7] and in assay [10] was inactive.

As for `CC(C)(C)C1(CCc2ccc(Cl)cc2)CO1` (stereo not drawn), the Potency result in [1], in assay [2], in assay [3], in assay [5], in assay [6] and in assay [8] was “inactive” in each case. The Potency result in assay [9] is “inactive”. The call in assay [10] was inactive.

Source of the values: PubChem BioAssay (Tox21).
